Test results taken from PubChem BioAssay (NCI).
Compounds without any hit were thinned out: in the full panel of roughly 79,000, 15% have a hit. Calls of active or inactive are those of the source. Cut-off read from the data, not from the text of the source: active = growth inhibition above about 70%; inactive = the rest.

Columns and labels:
[1] = NCI Yeast Anticancer Drug Screen. Data for the mec2-1 strain (AID 157); settings: S. cerevisiae mec2-1 strain, at 100.0 µM, active compounds read high
Outline: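 Readout is yeast growth inhibition, normalised to vehicle-treated controls, in the mec2-1 strain exposed to compound.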

[2] = NCI Yeast Anticancer Drug Screen. Data for the rad14 strain (AID 159);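 note: 0% = growth of vehicle-treated control cultures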; settings: S. cerevisiae rad14 strain growth inhibition, active compounds read high
Outline: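 Here, inhibition of yeast growth was measured after compound exposure, using a strain with a genetic defect in DNA damage repair and vehicle-treated cultures as the reference.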

[3] = NCI Yeast Anticancer Drug Screen. Data for the sgs1 mgt1 strain (AID 161);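 note: 0% = growth of cultures given vehicle only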; settings: S. cerevisiae sgs1 mgt1 strain, active compounds read high
Outline: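 Compounds are added to genetically altered yeast, and growth is compared with cultures given vehicle alone to give percent inhibition.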

[4] = NCI Yeast Anticancer Drug Screen. Data for the CLN2oe strain (AID 163);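 note: 0% = growth of vehicle-only control cultures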; settings: S. cerevisiae CLN2oe strain, active compounds read high
Outline: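 Values reflect how much compound exposure reduced yeast growth, referenced to vehicle-exposed cells. Assay organism is a strain with a defined genetic change affecting cell-cycle control.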

[5] = NCI Yeast Anticancer Drug Screen. Data for the cln2 rad14 strain (AID 165);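 note: 0% = growth equal to vehicle treated cultures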; settings: S. cerevisiae cln2 rad14 strain, active compounds read high
Outline: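 Relative to vehicle controls, growth inhibition of compound-treated cln2 rad14 yeast was recorded.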

[6] = NCI Yeast Anticancer Drug Screen. Data for the bub3 strain (AID 167); settings: S. cerevisiae bub3 mutant strain, active compounds read high
Outline: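 Whole-cell yeast assay. The mutant strain was incubated with compounds, and growth inhibition was determined by comparison with vehicle-treated cells.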

[7] = NCI Yeast Anticancer Drug Screen. Data for the wt2 strain (AID 169);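 note: 0% = growth of vehicle-treated yeast cultures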; settings: S. cerevisiae wt2 strain growth inhibition, active compounds read high
Outline: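 Values express reduction in yeast growth under compound treatment, referenced to vehicle-treated cells.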

[8] = NCI Yeast Anticancer Drug Screen. Data for the mlh1 strain (AID 171);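 note: 0% = growth of vehicle-treated control cultures of the same strain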; settings: S. cerevisiae mlh1 strain growth inhibition, active compounds read high
Outline: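 Steps: expose the defined-mutant yeast strain to compound; expose a parallel culture to vehicle; measure growth; express compound effect as inhibition relative to the vehicle culture.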

[9] = NCI Yeast Anticancer Drug Screen. Data for the sgs1 strain (AID 173);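 note: 0% = growth of vehicle-only control cultures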; settings: S. cerevisiae sgs1 mutant, active compounds read high
Outline: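 Treat defined-mutant yeast with compound; measure growth; calculate inhibition relative to vehicle-treated cells.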

[10] = NCI Yeast Anticancer Drug Screen. Data for the mlh1 rad18 strain (AID 175); settings: S. cerevisiae mlh1 rad18 strain growth inhibition, active compounds read high
Outline: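 Test agents were incubated with a yeast strain of defined genotype (DNA damage repair defect). Inhibition of growth was derived by comparison with vehicle-exposed cultures.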

[11] = NCI Yeast Anticancer Drug Screen. Data for the rad18 strain (AID 177); settings: S. cerevisiae rad18 mutant growth inhibition, active compounds read high
Outline: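 A genetically defined yeast mutant impaired in DNA damage repair was treated with test compounds, then its growth was measured against cultures receiving vehicle alone.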

[12] = NCI Yeast Anticancer Drug Screen. Data for the rad52 strain (AID 147);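 note: 0% = growth of vehicle-treated control cultures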; settings: S. cerevisiae rad52 mutant growth inhibition, active compounds read high
Outline: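 Screen used a yeast mutant impaired in DNA repair. After compound exposure, growth was measured. Values reflect inhibition compared with vehicle-treated cells.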

[13] = NCI Yeast Anticancer Drug Screen. Data for the rad50EPP+ strain (AID 151);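 note: 0% = growth of vehicle-treated control cultures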; settings: S. cerevisiae rad50 mutant strain, active compounds read high
Outline: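 Exposing the rad50EPP+ strain to each compound, growth was compared with vehicle-only cultures to give inhibition.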

[14] = NCI Yeast Anticancer Drug Screen. Data for the rad50 strain (AID 155);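 note: 0% = growth of vehicle-only cultures of the same strain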; settings: S. cerevisiae rad50 strain growth inhibition, active compounds read high
Outline: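 Growth of the mutant yeast was measured after compound exposure and referenced to vehicle-treated cultures.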

[15] = at 5.0 µM (retest, dose inferred, filed as 0.5)
[16] = at 50.0 µM (retest, dose inferred, filed as 5.0)

Measured: growth inhibition

CCC(=O)c1cccc2ccccc12
inactive: [1] -1% | [2]; at 1.2 µM -1% | [2]; at 3.7 µM -2% | [2]; at 11.0 µM -1% | [2]; at 33.0 µM -1% | [2]; at 100.0 µM 4% | [3]; [15] -4% | [3]; [16] 52% | [3]; at 50.0 µM 20% | [4]; at 1.2 µM -7% | [4]; at 3.7 µM 2% | [4]; at 11.0 µM -6% | [4]; at 33.0 µM -13% | [4]; at 100.0 µM -11% | [5]; [15] 12% | [5]; [16] 18% | [5]; at 50.0 µM 46.5% | [6]; at 1.2 µM -6% | [6]; at 3.7 µM -6% | [6]; [15] 11% | [6]; at 11.0 µM -6% | [6]; at 33.0 µM -8% | [6]; [16] 23% | [6]; at 50.0 µM -4.8% | [6]; at 100.0 µM 4% | [7]; at 1.2 µM 1% | [7]; at 3.7 µM 2% | [7]; at 11.0 µM 3% | [7]; at 33.0 µM 1% | [7]; at 100.0 µM 1% | [8]; at 1.2 µM 3% | [8]; at 3.7 µM 2% | [8]; at 11.0 µM 2% | [8]; at 33.0 µM 1% | [8]; at 100.0 µM 4% | [9]; at 1.2 µM 1% | [9]; at 3.7 µM 3% | [9]; at 11.0 µM 4% | [9]; at 33.0 µM 3% | [9]; at 100.0 µM 14% | [10]; [15] 7% | [10]; [16] 28% | [10]; at 50.0 µM -14.7% | [11]; at 1.2 µM 1% | [11]; at 3.7 µM -1% | [11]; at 11.0 µM -14% | [11]; at 33.0 µM 0% | [11]; at 100.0 µM -2%

C[C@H](CCC(=O)NN)[C@H]1CC[C@H]2[C@@H]3CC[C@@H]4C[C@H](O)CC[C@]4(C)[C@H]3CC[C@]12C
active: [6]; [16] 73% | [6]; at 50.0 µM 89.2% | [10]; at 50.0 µM 92.2%
inactive: [12]; at 1.2 µM -2% | [12]; at 3.7 µM 0% | [12]; at 11.0 µM 0% | [12]; at 33.0 µM 6% | [12]; at 100.0 µM 10% | [13]; at 1.2 µM 0% | [13]; at 3.7 µM 4% | [13]; at 11.0 µM 4% | [13]; at 33.0 µM 6% | [13]; at 100.0 µM 18% | [14]; at 1.2 µM 1% | [14]; at 3.7 µM 1% | [14]; [15] 12% | [14]; at 11.0 µM 9% | [14]; at 33.0 µM -1% | [14]; [16] 45% | [14]; at 50.0 µM 60% | [14]; at 100.0 µM 5% | [2]; at 1.2 µM 0% | [2]; at 3.7 µM -3% | [2]; at 11.0 µM 0% | [2]; at 33.0 µM -5% | [2]; at 100.0 µM 12% | [3]; [15] 3% | [3]; [16] 51% | [3]; at 50.0 µM 35.3% | [4]; at 1.2 µM -4% | [4]; at 3.7 µM 2% | [4]; at 11.0 µM 5% | [4]; at 33.0 µM 2% | [4]; at 100.0 µM 16% | [5]; [15] -4% | [5]; [16] 54% | [5]; at 50.0 µM 54.4% | [6]; at 1.2 µM -3% | [6]; at 3.7 µM 1% | [6]; [15] -18% | [6]; at 11.0 µM 8% | [6]; at 33.0 µM 1% | [6]; at 100.0 µM -3% | [7]; at 1.2 µM -2% | [7]; at 3.7 µM -2% | [7]; at 11.0 µM -2% | [7]; at 33.0 µM -1% | [7]; at 100.0 µM 2% | [8]; at 1.2 µM 3% | [8]; at 3.7 µM 2% | [8]; at 11.0 µM 2% | [8]; at 33.0 µM -14% | [8]; at 100.0 µM 4% | [9]; at 1.2 µM 2% | [9]; at 3.7 µM 3% | [9]; at 11.0 µM 4% | [9]; at 33.0 µM 4% | [9]; at 100.0 µM 6% | [10]; [15] 21% | [10]; [16] 44% | [11]; at 1.2 µM -5% | [11]; at 3.7 µM -4% | [11]; at 11.0 µM 5% | [11]; at 33.0 µM 0% | [11]; at 100.0 µM 3%
